High-throughput results from PubChem BioAssay.
TrxR1 substrate: is turned over as a substrate by rat TrxR1; O89049; purified TrxR1 substrate turnover, NADPH consumption readout; Potency, µM (highest dose often 114 µM); 390,000 compounds, 0.01% hits; AID 588456; further: nearly all actives have a fitted effect of over 50% in size
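Rat TrxR1, dispensed at 90 nM, was prereduced with 400 uM NADPH (final) for 5 min at ~22 deg C, then incubated with compound 15 min before 400 uM selenite. A first-read NADPH fluorescence drop versus no-compound background flagged substrates.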
Nrf2 inh: inhibitors of Nrf2 signaling | A549 ARE-Fluc reporter, luciferase luminescence, 18-24 h | Potency, µM (titrated, usually from 46 µM), usual class: inhibitors | 360,000 compounds, 2.1% hits | AID 504444; further: nearly all actives have a fitted effect of over 60% in size
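Cells were seeded and rested 2 h, then exposed to compounds for 18-24 h. CellTiter-Fluor was read first as a viability measure. BugLite was added 15 min before the final luminescent read of ARE-luciferase activity in A549 cells.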
rTrxR1 inhibitor: blocks rat thioredoxin reductase 1; 390,000 compounds, 1% hits; O89049; AID 588453; Potency, µM (top dose mostly 114 µM), actives largely listed as inhibitors; recombinant rTrxR1, NADPH fluorescence consumption, selenite substrate; further: nearly all actives have a fitted effect of over 65% in size
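Rat TrxR1 (90 nM in the dispensed reagent) was pre-reduced with 400 uM NADPH for 5 min at room temperature, then incubated with compound for 15 min. After 400 uM selenite was added, NADPH fluorescence (Ex 340/Em 450 nm) was followed for 8 min.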
A549 tox: A549 cytotoxicity, counter-screen for Nrf2 inhibitors. A549 ARE-Fluc cells, CellTiter-Fluor viability, 18-24 h. AID 504648. Potency, µM (highest dose often 46 µM), usual class: inhibitors. 390,000 compounds, 0.16% hits
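Cytotoxicity counterscreen: CellTiter-Fluor fluorescence was measured in A549 ARE_Fluc cells after 18-24 h of compound exposure in a concentration series. The subsequent BugLite luminescent read reports ARE-luciferase activity.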
GALK inh: galactokinase (human) inhibition; Purified GALK, Kinase-Glo residual ATP luminescence; 270,000 compounds, 0.007% hits; P51570; Potency, µM (series often up to 57.5 µM), most hits filed as inhibitors; AID 1868
Target sequence (P51570 whole entry, looked up): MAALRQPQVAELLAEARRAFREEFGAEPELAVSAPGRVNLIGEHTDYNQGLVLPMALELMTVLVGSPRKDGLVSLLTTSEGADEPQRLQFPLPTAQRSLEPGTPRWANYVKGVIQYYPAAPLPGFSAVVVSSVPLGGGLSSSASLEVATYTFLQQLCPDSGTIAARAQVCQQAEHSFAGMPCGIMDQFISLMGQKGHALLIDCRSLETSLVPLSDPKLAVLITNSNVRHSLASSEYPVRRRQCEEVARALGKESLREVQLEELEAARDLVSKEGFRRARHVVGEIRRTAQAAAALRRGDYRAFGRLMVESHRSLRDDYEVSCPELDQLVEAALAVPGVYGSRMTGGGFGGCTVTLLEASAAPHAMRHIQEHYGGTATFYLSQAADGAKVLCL
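5 nM enzyme, 35 uM ATP, 100 uM galactose, 20 mM HEPES pH8.0, 5 mM MgCl2; 1 h RT; residual ATP by Kinase-Glo Plus luminescence, qHTS format.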
Nrf2 ARE act: activates Nrf2 signaling | AREc32 ARE-luciferase reporter (MCF7-derived line), luminescence, 24 h | Potency, µM (highest dose often 46.1 µM), actives largely listed as activators | 410,000 compounds, 0.31% hits | AID 624171; further: nearly all actives have a fitted effect of over 65% in size
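Luminescent ARE reporter assay in AREc32_Fluc cells: overnight plating at 37 deg C, 24 hr compound incubation, Steady-Glo added, 30 min RT before reading.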
Of the large screens only hits and unclear results are named; the others gave an inactive call. Most compounds without a hit are left out; they make up all but 3% or so of the library. The call rests on the fitted dose curve; in most records, active means well fitted curve in the direction sought with a large enough effect; inconclusive means small, poorly fitted or top-dose-only effect, or another doubt; inactive means no such curve, though single readings can be large; an effect the other way counts as inactive or inconclusive.

Cc1cc2c(s1)c1cnn(Cc3ccc(-n4cncn4)cc3)c(=O)c1n2C	none (no result: TrxR1 substrate, rTrxR1 inhibitor, GALK inh, Nrf2 ARE act)
COc1cc(-c2nc(S(=O)(=O)c3ccc(Br)cc3)c(N3CCOCC3)o2)cc(OC)c1OC	none (no result: Nrf2 inh, GALK inh)
CC(C)(C)S(=O)(=O)/C(C#N)=N/Nc1ccc(Cl)cc1	Nrf2 inh 10.3µM, A549 tox inconclusive
COC(=O)C(NC(=O)c1ccccc1Cl)(Nc1ncc(S(=O)(=O)c2ccc([N+](=O)[O-])cc2)s1)C(F)(F)F (centres undefined)	Nrf2 inh 21µM
CCN(CC)C(=O)Cn1cc(SCC(=O)Nc2ccccc2F)c2ccccc21	none (no result: GALK inh)
CCOC(=O)c1ccc(NC2(c3ccccc3)C(=O)c3ccccc3C2=O)cc1	none (no result: GALK inh)
Cc1ccc(Cl)cc1NC(=O)C1CCN(c2nc3ccccc3n3cccc23)CC1	none (no result: GALK inh)
COc1ccc(NC(=O)CCS(=O)(=O)c2cccc3nonc23)cc1	none
CCNC(=S)N1CCN(c2nc(-c3ccc(F)cc3)cs2)CC1	Nrf2 inh 18.4µM
COc1ccc(/C=C2/CSC/C(=C/c3ccc(OC)c(OC)c3)C2=O)cc1OC	Nrf2 inh 5.2µM, A549 tox inconclusive (no result: GALK inh)
CC(=O)Nc1ccc(S(=O)(=O)N2CCN=C2SCc2ccc([N+](=O)[O-])cc2)cc1	Nrf2 inh 8.2µM
COc1ccccc1NC(=O)CSc1ccc(-c2ccco2)nn1	rTrxR1 inhibitor 50µM, Nrf2 ARE act inconclusive
COc1ccc2[nH]c3c(c2c1)CCN1C(=O)C(CC(=O)NCC24CC5CC(CC(C5)C2)C4)C[C@H](C(=O)N2CCOCC2)[C@@]31CCC1CCCC1 (some centres undefined)	Nrf2 inh 20.6µM (no result: GALK inh)
CC1(O)c2ccccc2C(=O)N1CCc1ccccc1F (centres undefined)	Nrf2 inh inconclusive, Nrf2 ARE act 7.08µM
COc1cccc(CNC(=O)C2(c3cccs3)CCOCC2)c1	none (no result: Nrf2 inh, GALK inh)
Cc1ccc(OC(C)C(=O)Nc2ccncc2)cc1C (centres undefined)	Nrf2 inh inconclusive
O=C(c1ccc(Cl)cc1)N1CCN(c2ccc([N+](=O)[O-])c(NCc3cccnc3)c2)CC1	Nrf2 inh 26µM, A549 tox inconclusive (no result: GALK inh)
O=C(CSc1nc(=O)[nH]c2c1CCCC2)NCc1ccc(F)cc1	none (no result: Nrf2 inh, GALK inh)
CC(C)(C)c1ccc(S(=O)(=O)N2CCC(c3nc4ccc(Cl)cc4[nH]3)CC2)cc1	Nrf2 inh 16µM, A549 tox inconclusive
CCOC(=O)c1nnc2c(-c3ccc(OC)cc3)c(C)nn2c1N	none (no result: GALK inh)
O=C(CCc1ccccc1)NN1C(=O)C2C3C=CC(O3)C2C1=O (centres undefined)	rTrxR1 inhibitor 45µM
O=C1c2ccccc2NC(c2ccco2)N1O (centres undefined)	rTrxR1 inhibitor 39.8µM
CC1CCCCN1CCCNC(=O)c1cc(Sc2cccc(Cl)c2)nc2ccccc12 (centres undefined)	none (no result: Nrf2 inh, GALK inh)
CC(=O)c1ccc(NC(=O)Cn2nc(N3CCN(c4ccccc4)CC3)ccc2=O)cc1	Nrf2 inh inconclusive (no result: GALK inh)
COc1ccc(CCN(C)c2ccc(S(=O)(=O)N3CCCC3)cc2[N+](=O)[O-])cc1OC	Nrf2 inh inconclusive
COc1cccc(C2c3c(ncn(-c4ccc(C(C)(C)C)cc4)c3=N)Oc3ccc4ccccc4c32)c1 (centres undefined)	Nrf2 inh inconclusive (no result: TrxR1 substrate, rTrxR1 inhibitor, GALK inh, Nrf2 ARE act)
Cc1oc(-c2ccc(Cl)cc2)nc1CN1CCCC(C(=O)N2CCOCC2)C1 (centres undefined)	Nrf2 inh inconclusive
COc1ccc(-c2nc(CNC(=O)Nc3ccccc3)c(C)o2)c(OC)c1	none (no result: Nrf2 inh, GALK inh)
CCc1cccc(NC(=O)COC(=O)c2ccccc2OCc2ccccc2Br)c1	none (no result: Nrf2 inh, A549 tox, GALK inh, Nrf2 ARE act)
C=C1C=C(C(F)F)n2ncc(C(=O)Nc3cccc(CC)c3)c2N1	none (no result: Nrf2 inh, A549 tox, GALK inh, Nrf2 ARE act)
FC(F)(F)c1ccc(N2CCN(c3ncnc4c3nnn4Cc3ccccc3Cl)CC2)cc1	Nrf2 inh inconclusive
Cc1ccc(S(=O)(=O)/N=C2\C=C(Nc3ccc(O)cc3)C(=O)c3ccccc32)cc1	Nrf2 inh 18.4µM, rTrxR1 inhibitor inconclusive, A549 tox 16.4µM (no result: GALK inh)
